Entries with a potency or affinity are not part of this list. Calls of active or inactive are those of the source.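 How the source made its calls: active means fitted half-maximal dose no more than twice the top valid tested dose, for compounds that lower signal; inconclusive means fit invalid, or curve flat with activity between -70 and -30; inactive means potency past limit, curve flat within ±30, or signal increasing.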
Target: NAD-dependent protein deacylase sirtuin-5, mitochondrial (Homo sapiens) (UniProt Q9NXA8)
Experiment: SIRT5 deacylase inhibitors, dose response, biochemical, fluorescence imaging, cherry-pick, set 6 (AID 720597);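 further: lower AMC signal can also come from blocking the trypsin step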
Conditions: Purified SirT5, succinyl-peptide-AMC/trypsin fluorescence; series mostly up to 15 µM

Sequence of NAD-dependent protein deacylase sirtuin-5, mitochondrial (Homo sapiens) (Q9NXA8 whole entry, looked up): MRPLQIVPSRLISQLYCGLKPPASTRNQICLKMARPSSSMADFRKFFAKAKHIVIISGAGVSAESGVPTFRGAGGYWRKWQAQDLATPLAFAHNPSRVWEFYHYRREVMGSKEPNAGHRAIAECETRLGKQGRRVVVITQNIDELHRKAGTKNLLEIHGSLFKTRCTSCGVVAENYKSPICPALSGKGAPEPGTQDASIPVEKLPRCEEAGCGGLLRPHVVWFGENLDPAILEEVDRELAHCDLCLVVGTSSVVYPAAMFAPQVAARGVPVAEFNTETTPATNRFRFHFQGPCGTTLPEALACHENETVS

| SMILES | outcome |
| --- | --- |
| C[C@H](CO)N1C[C@H](C)[C@@H](CN(C)S(=O)(=O)c2ccc(F)cc2)Oc2cc(C#Cc3ccc(F)cc3)ccc2S1(=O)=O | inactive |
| Cc1cccc(-c2ccc([C@H]3[C@H]4CN(S(=O)(=O)c5cccc(F)c5)CC(=O)N4[C@H]3CO)cc2)c1 | inactive |
| CC(C)[C@@H](C)NC(=O)N(C)C[C@@H]1OCc2ccccc2-c2c(n(C)c3ccccc23)C(=O)N([C@@H](C)CO)C[C@@H]1C | inactive |
| CC(C)CC#Cc1ccc2c(c1)O[C@H](CN(C)C(=O)C1CCCCC1)[C@@H](C)CN([C@@H](C)CO)S2(=O)=O | inactive |
| C[C@@H]1CN([C@@H](C)CO)S(=O)(=O)c2ccc(C#CC3CC3)cc2O[C@H]1CN(C)Cc1ccccc1F | inactive |
| CCCNC(=O)N1[C@@H](CO)[C@@H](c2ccccc2)C12CN(C(=O)CC1CC1)C2 | inactive |
| Cc1ccc(S(=O)(=O)Nc2ccc3c(c2)C(=O)N([C@@H](C)CO)C[C@H](C)[C@@H](CN(C)Cc2ccc(C(F)(F)F)cc2)OCCCC[C@H](C)O3)cc1 | inactive |
| CCCN(C[C@H]1[C@H](c2ccccc2)[C@@H](CO)N1C(C)=O)C(=O)NC(C)C | inactive |
| COc1ccc(S(=O)(=O)N(C)C[C@H]2OCCCC[C@H](C)Oc3ccc(NS(=O)(=O)c4ccc(F)cc4)cc3C(=O)N([C@H](C)CO)C[C@H]2C)cc1 | inactive |
| CC(C)C#Cc1ccc([C@@H]2[C@@H](CO)N3C(=O)CN(C(=O)c4ccc5c(c4)OCO5)C[C@H]23)cc1 | inactive |
| C[C@@H]1CN([C@H](C)CO)C(=O)c2cc(NS(=O)(=O)c3ccc(Cl)cc3)ccc2O[C@@H](C)CCCCO[C@@H]1CN(C)Cc1ccccc1 | inactive |
| COc1ccc(S(=O)(=O)N(C)C[C@@H]2Oc3cc(C#CC4CCCC4)ccc3S(=O)(=O)N([C@H](C)CO)C[C@H]2C)cc1 | inactive |
| COc1ccc(S(=O)(=O)Nc2ccc3c(c2)C(=O)N([C@H](C)CO)C[C@H](C)[C@H](CN(C)Cc2ccc(C(F)(F)F)cc2)OCCCC[C@H](C)O3)cc1 | inactive |
| Cc1ccc(S(=O)(=O)Nc2ccc3c(c2)C(=O)N([C@H](C)CO)C[C@@H](C)[C@@H](CN(C)S(=O)(=O)c2ccccc2)OCCCC[C@@H](C)O3)cc1 | inactive |
| C[C@@H]1CN([C@@H](C)CO)C(=O)c2cccc(NS(=O)(=O)c3cn(C)cn3)c2O[C@H]1CN(C)C(=O)Nc1cccc2ccccc12 | inactive |
| Cc1noc(C)c1NC(=O)N(C)C[C@@H]1OCCCC[C@H](C)Oc2ccc(NC(=O)Nc3ccc(F)cc3)cc2C(=O)N([C@@H](C)CO)C[C@@H]1C | inactive |
| C[C@H](CO)N1C[C@H](C)[C@H](CN(C)C(=O)NC2CCCCC2)Oc2cc(/C=C/c3ccccc3)ccc2S1(=O)=O | inactive |
| O=C(NCC[C@@H]1CC[C@H](NS(=O)(=O)c2cccc(F)c2)[C@H](CO)O1)C1CCOCC1 | inactive |
| C[C@@H]1CN([C@H](C)CO)C(=O)c2cccc(NC(=O)NC3CCCCC3)c2O[C@@H]1CN(C)Cc1ccc(Oc2ccccc2)cc1 | inactive |
| Cc1ccc(S(=O)(=O)N(C)C[C@H]2OCCCC[C@@H](C)Oc3ccc(NS(=O)(=O)c4ccccc4)cc3C(=O)N([C@H](C)CO)C[C@H]2C)cc1 | inactive |
| C[C@H](CO)N1C[C@H](C)[C@@H](CN(C)S(=O)(=O)c2cccc(F)c2)Oc2ncc(C#CC3CCCCC3)cc2C1=O | inactive |
| C[C@H]1CN([C@@H](C)CO)S(=O)(=O)c2ccc(C3=CCCC3)cc2O[C@@H]1CN(C)Cc1ccccc1 | inactive |
| COc1ccc(S(=O)(=O)N(C)C[C@H]2OCCCC[C@H](C)Oc3ccc(NS(=O)(=O)c4ccc(C)cc4)cc3C(=O)N([C@H](C)CO)C[C@@H]2C)cc1 | inactive |
| O=C(NCC[C@@H]1CC[C@H](NC(=O)C2CC2)[C@H](CO)O1)c1cc(Cl)cc(Cl)c1 | inactive |
| C[C@@H]1CN([C@H](C)CO)S(=O)(=O)c2ccc(C#CC3CC3)cc2O[C@@H]1CN(C)Cc1ccccc1F | inactive |
| CCC(=O)N1CC2(C1)[C@H](c1ccccc1)[C@H](CO)N2Cc1ccccc1OC | inactive |
| C[C@@H]1CN([C@@H](C)CO)C(=O)c2cc(NC(=O)C3CC3)ccc2O[C@@H]1CN(C)S(=O)(=O)c1cn(C)cn1 | inactive |
| C[C@@H]1CCCCO[C@H](CN(C)S(=O)(=O)c2ccc(Cl)cc2)[C@H](C)CN([C@@H](C)CO)C(=O)c2cc(NS(=O)(=O)c3ccc(F)cc3)ccc2O1 | inactive |
